Compounds with a hit are over-represented: about 5.9% of the library has one in this group of screens.
ABHD5 PLIN5 PPI – inhibitors of human ABHD5-perilipin-5 interaction; Q00G26+Q8WTS1; Split G. princeps luciferase complementation, luminescence, 4 h; inhibition, % at 4 µM; 360,000 compounds, 0.78% hits; AID 602281;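 active means inhibition above the mean inhibition across every tested compound plus 3 SD, cut at about 22% in these data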
PRMT1 FP inh – blocks human protein arginine methyltransferase 1 | Q99873 | recombinant PRMT1, activity-based probe fluorescence polarization | inhibition, % at 2.79 µM | 370,000 compounds, 1.3% hits;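 active means inhibition above about 21% made by adding two undisclosed values, limit read from the data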
Target sequence (Q99873 whole entry, looked up): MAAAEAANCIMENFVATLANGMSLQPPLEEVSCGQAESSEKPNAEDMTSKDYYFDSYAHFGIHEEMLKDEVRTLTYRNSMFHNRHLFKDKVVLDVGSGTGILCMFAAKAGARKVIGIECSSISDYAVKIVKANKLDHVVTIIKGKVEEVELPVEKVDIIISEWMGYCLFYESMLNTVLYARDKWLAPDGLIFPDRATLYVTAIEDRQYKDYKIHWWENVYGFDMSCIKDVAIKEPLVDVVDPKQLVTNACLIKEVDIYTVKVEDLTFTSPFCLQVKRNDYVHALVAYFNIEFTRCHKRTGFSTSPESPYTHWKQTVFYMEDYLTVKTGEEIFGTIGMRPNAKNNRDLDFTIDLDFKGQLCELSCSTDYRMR
rCAG binder – r(CAG) repeat RNA binding. TO-PRO-1 dye displacement fluorescence. inhibition, % at 3 µM. 370,000 compounds, 1.3% hits. AID 651821;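 active means inhibition above the plate cutoff, the mean of all test compounds on that plate plus 3 SD, cut at about 35% in these data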;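 further: higher means more dye released from RNA so lower well fluorescence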
Rtt109 Vps75 – inhibitors of Candida albicans Rtt109/Vps75 histone acetyltransferase | 330,000 compounds, 0.16% hits | inhibition, % at 34.9 µM | Q5AAJ8 | purified Rtt109/Vps75, ThioGlo CoA-SH fluorescence, 4 h;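 active means inhibition of at least 50% in every replicate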
ALR H2O2 inh – blocks human ALR sulfhydryl oxidase activity | P55789 | purified ALR, DTT oxidation, H2O2 HRP-luminol luminescence | inhibition, % (no concentration beside the values) | 290,000 compounds, 3.8% hits | AID 485317;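 active means mean replicate inhibition above about 79%, with every replicate also reaching it, limit read from the data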
Target sequence (P55789 whole entry, looked up): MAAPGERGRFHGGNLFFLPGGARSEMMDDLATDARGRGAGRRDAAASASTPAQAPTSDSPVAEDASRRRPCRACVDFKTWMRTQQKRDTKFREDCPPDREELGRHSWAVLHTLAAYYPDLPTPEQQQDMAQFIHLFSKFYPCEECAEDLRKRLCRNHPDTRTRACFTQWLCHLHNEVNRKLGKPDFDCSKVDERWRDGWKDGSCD
LANA-H2A inh – blocks KSHV LANA binding to histone H2A/H2B; Q9QR71; cell-free LANA-H2A/H2B peptide, fluorescence polarization; inhibition, % (no concentration beside the values); 320,000 compounds, 0.6% hits; in the data active means inhibition mostly above about 10%, no sharp cut-off; inactive means mostly below about 6.7%
PRMT1 inh conf – confirmation of human PRMT1 inhibitors | recombinant His-PRMT1, activity-based probe fluorescence polarization | 3,300 compounds, 42% hits | inhibition, % at 2.79 µM | shares compounds with PRMT1 FP inh;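 active means mean inhibition across replicates above the hit cutoff derived for the earlier primary screen, cut at about 22% in these data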
A number is an active result; 0 = inactive; - = no result shown.

SMILES	ABHD5 PLIN5 PPI	PRMT1 FP inh	rCAG binder	Rtt109 Vps75	ALR H2O2 inh	LANA-H2A inh	PRMT1 inh conf
CCN1CCN(c2c(S(=O)(=O)c3ccc(Cl)cc3)cnc3ccccc23)CC1	-	0	0	-	-	-	-
O=C(CCCCn1cnc2c(=S)nc[nH]c21)Nc1ccc(C(=O)O)cc1	0	30	0	0	-	-	0
O=C(Nc1ccc(F)cc1)OCc1cn(Cc2ccc(C(F)(F)F)cc2)nn1	-	0	0	-	-	-	-
O=C1CS/C(=C\S(=O)(=O)c2ccc(Cl)cc2)N1	0	31.5	0	0	0	0	22.4
S=C(c1ccc(Br)cc1)N1CCN(Cc2ccccc2)CC1	0	64	0	0	0	0	77
Cc1cccc(OCCCN2CCC(C(O)(c3ccccc3)c3ccccc3)CC2)c1	-	0	0	-	-	-	-
COc1ccc(-c2ccc(SCC(=O)c3cccs3)nn2)cc1	0	0	0	0	0	0	-
O=C(OCC#CCSc1nnc(-c2cccc3ccccc23)o1)c1ccc(OC(F)F)cc1	-	0	-	-	-	-	-
N/C(Cc1cccc2ccccc12)=N\OC(=O)c1ccccc1F	0	49.0	0	0	0	0	0
Cc1ccc(-n2ccnc(SCC(=O)NC3CCCCC3)c2=O)cc1F	0	26	0	0	-	-	0
CC(=O)c1cc(-c2ccc(-c3cc(C(=O)O)c4ccccc4n3)cc2)c(=O)n2c1CCC2	-	0	0	-	-	-	-
O=C1NCCCCC1NC1CC(=O)N(c2ccccc2)C1=O (stereo not drawn)	0	34	0	0	0	0	0
CCN(C(=O)Cn1c(Cl)nc2c1c(=O)n(C)c(=O)n2C)C1CCCCC1	0	0	0	0	0	0	-
CC(CCc1ccco1)NC(=O)c1cc2c(-c3ccccc3F)nn(C)c2s1 (stereo not drawn)	0	47	0	0	0	0	0
Cn1c(SCc2nnc(-c3ccccc3Br)o2)nc2sc3c(c2c1=O)CCC3	0	29	0	0	0	0	0
Cc1c(CC(=O)O)c(=O)oc2cc(OCc3nn[nH]n3)ccc12	0	0	0	0	0	0	-
O=C(O)/C(=C\c1ccc(-c2ccc(F)cc2)o1)c1ccccc1	0	28	0	0	-	-	0
Cc1cccn2cc(-c3ccccc3)nc12	0	0	0	0	-	0	-
COc1ccc(CCNC(=O)c2ccc(-c3ccc([N+](=O)[O-])cc3Cl)o2)cc1	0	28.4	0	0	0	0	0
Cc1ccc(Nc2nc(CSc3nnc(-c4ccncc4)n3C)cs2)cc1	0	0	0	0	0	0	-
OCCN(C=NC1=NN(c2cccc(C(F)(F)F)c2)CC1)CCO	0	0	0	0	-	0	-
O=C(CSc1nccn(-c2ccc(Br)cc2)c1=O)Nc1ccccc1F	0	46	0	0	-	-	0
COc1ccc(CCN(/C=C2\Sc3ccccc3C2=O)C(C)=O)cc1OC	0	66.9	0	-	0	0	45.5
COc1ccc(C(=O)CC(Sc2ccccc2N)c2ccc(OC)cc2)cc1 (stereo not drawn)	0	59	0	-	-	-	29
COc1ccc(OC)c(C2CC(=O)N3CN(c4cccc(Cl)c4C)CSC3=C2C#N)c1 (stereo not drawn)	0	45	0	0	0	0	64
SMILES	ABHD5 PLIN5 PPI	PRMT1 FP inh	rCAG binder	Rtt109 Vps75	ALR H2O2 inh	LANA-H2A inh	PRMT1 inh conf
CCOC(=O)C(Cc1ccccc1)P(=O)(OCC)OCC (stereo not drawn)	-	0	-	-	-	-	-
CCc1ccc(C(=O)NNc2ccc(Cl)cc2)cc1	0	0	0	0	0	0	-
NS(=O)(=O)c1ccc(CCNC(=O)c2ccc[nH]c2=S)cc1	0	39	0	0	-	0	0
CC(=O)Nc1cccc(-c2ccnc3c2CC(C)(C(=O)Nc2cccc(C(C)=O)c2)O3)c1 (stereo not drawn)	0	0	0	-	-	-	-
N#CNC(=Nc1ccccc1)SCc1ccc(C(=O)O)cc1	0	0	0	0	0	0	-
COc1ccc(CN2CCN(C(=O)CCC(=O)c3ccc(C)s3)CC2)cc1OC	0	0	0	0	-	0	-
O=C(NCc1ccccc1)[C@H]1CCCN1	-	0	0	-	-	-	-
CC(C)Cn1c(N)c(C(=O)CSc2ncccn2)c(=O)n(C)c1=O	0	58	0	0	0	0	0
Oc1ccc(C(=S)N2CCN(c3cccc(Cl)c3)CC2)cc1	0	29	0	0	0	0	0
Cc1cccc(C)c1-n1nnnc1C1(C)CCC(=O)N1Cc1cccs1 (stereo not drawn)	0	0	0	-	-	-	-
O=C(OCCOc1ccccc1)c1cc(S(=O)(=O)N2CCOCC2)c(Cl)cc1Cl	0	0	0	-	-	-	-
O=C1N(Cc2ccccc2)c2ccccc2C12CCCc1oc(CCc3ccccc3)nc12 (stereo not drawn)	-	0	0	-	-	-	-
COc1cccc(N2CCN(C3CC(=O)N(c4ccc(F)c(Cl)c4)C3=O)CC2)c1 (stereo not drawn)	0	0	0	0	0	0	-
Cc1ccc(F)cc1C(=O)N1CCCC(C)(C(=O)NS(=O)(=O)C2CC2)C1 (stereo not drawn)	0	0	0	-	-	-	-
CCCN1Cc2cccc(C(=O)N3CCN(c4ccccc4)CC3)c2C1=O	0	0	0	0	0	0	-
COc1ccc(N=c2scc(-c3ccc(OC)cc3)n2CCO)cc1	0	36	0	0	86	0	0
CNC(=O)C1(C)CCN1C(=O)c1ccccc1CCc1ccccc1 (stereo not drawn)	0	0	0	-	-	-	-
CN1c2ccsc2/C(=N/Nc2ccccc2)CS1(=O)=O	0	38	0	0	99	0	0
COc1ccccc1C(=O)NCC(=O)OCc1csc(-c2ccccc2)n1	0	0	0	0	0	0	-
Nc1ncc(N=Nc2cc(C(=O)O)ccc2Cl)s1	0	26	0	0	0	0	29
COc1ccc2nc(Nc3nc(CSc4nc5ccccc5[nH]4)cc(=O)[nH]3)nc(C)c2c1	0	0	0	0	0	0	-
O=C(O)CN1C(=O)C2(OCCO2)c2cc(Br)ccc21	0	0	0	0	0	0	-
CN1CCN(C(=S)c2ccc(N(C)C)cc2)CC1	0	43	0	0	99	0	43
CN(C)c1ccc(C(=S)N2CCN(Cc3ccccc3)CC2)cc1	0	55	0	0	0	0	64
CC(=O)Nc1ccc(SCC(=O)Nc2ccc(Cl)cn2)cc1	0	28	0	0	-	0	37
CC[C@@H]1C=C(C(=O)O)[C@H](c2cccc(C)c2)N1S(=O)(=O)c1ccc(C)cc1	0	0	0	0	-	-	-
CC1(C)CC2C1CCC1(O)CC2(C)CCC1N(O)c1ccc(C(=O)NCCO)cn1 (stereo not drawn)	0	28.2	0	0	0	0	0
CC(=O)c1cccc(NC(=O)C2Cc3c(-c4ccccc4Oc4ccccc4)ccnc3O2)c1 (stereo not drawn)	0	0	0	-	-	-	-
COC(=O)C1CCN(C2CC(=O)N(c3cc(C)cc(C)c3)C2=O)CC1 (stereo not drawn)	0	57	0	0	-	0	0

Screening data: PubChem BioAssay, several laboratories
